PubChem BioAssay AID1376 (SRMLSC, 2008)
The whole screen tested about 220,000 compounds, of which about 530 (0.24%) were called active. What follows is part of a selection rich in actives, with near analogues and random picks from the rest. Results with a measured potency or affinity are listed apart. Values without a mark were called inactive. No stated cut-off is given here; in the data, active means inhibition above about 13%; inconclusive means no clear call, values can overlap the other calls; inactive means below that.

target: Bifunctional protein GlmU (Mycobacterium tuberculosis (strain ATCC 25618 / H37Rv)) (UniProt P9WMN3); assay: inhibition of mycobacterial GlmU enzyme – biochemical, glucosamine-1-phosphate acetyltransferase (AID 1376);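 further: 0% = complete reaction with vehicle and 100% = reaction without substrate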; details: M. tuberculosis GlmU acetyltransferase enzyme assay; hits give high values;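 tested at 30 µM in the primary screen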
Sequence (P9WMN3 whole entry, looked up): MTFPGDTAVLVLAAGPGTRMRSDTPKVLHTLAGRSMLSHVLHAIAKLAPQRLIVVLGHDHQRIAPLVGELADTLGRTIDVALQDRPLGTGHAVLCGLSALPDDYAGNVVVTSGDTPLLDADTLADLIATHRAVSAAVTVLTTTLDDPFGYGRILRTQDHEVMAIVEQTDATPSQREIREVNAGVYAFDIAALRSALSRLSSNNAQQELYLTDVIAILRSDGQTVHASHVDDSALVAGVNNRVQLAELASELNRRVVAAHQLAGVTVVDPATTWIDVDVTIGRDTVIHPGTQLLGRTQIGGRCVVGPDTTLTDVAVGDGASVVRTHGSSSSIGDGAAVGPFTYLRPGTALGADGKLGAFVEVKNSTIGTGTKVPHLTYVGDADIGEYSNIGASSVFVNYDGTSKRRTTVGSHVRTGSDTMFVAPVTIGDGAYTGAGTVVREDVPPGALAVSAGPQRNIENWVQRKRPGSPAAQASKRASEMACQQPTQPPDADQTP

Row | Structure (SMILES) | inhibition
1 | O=[N+]([O-])c1cccc(CSc2cccc[n+]2[O-])c1 | 6.55%
2 | S=c1[nH]nc(-c2cccnc2)n1/N=C/C=C/c1ccco1 | 7.53%
3 | N#C/C(=C/c1cccn1-c1cccc(C(=O)O)c1)c1ccc(Cl)cc1 | 7.87%
4 | C/C(C/C(C)=C1/SC(=S)NC1=O)=C1\SC(=S)NC1=O | 49% (active)
5 | O=C(O)CNC(=O)C(Cc1ccccc1)NC(=O)OCc1ccccc1 (centres undefined) | 2.74%
6 | Cc1nnc(SCC(=O)Nc2cc(-c3cc(C)c(C)cc3C)nn2-c2ccccc2)s1 | -5.02%
7 | Cn1cccc1CC(=O)N/N=C/c1cccc([N+](=O)[O-])c1 | -5.88%
8 | O=C(O)c1ccc(N=Nc2c(O)[nH]c3cc(Cl)ccc23)cc1 | 11%
9 | NNC(=O)c1cncn1-c1ccc(F)cc1 | -2.24%
10 | Cc1ccc(C)n1-c1ccc(C(=O)O)cc1 | 11.1%
11 | CCC(=O)N/C(=N/c1nc(C)cc(C)n1)Nc1ccc(OC)cc1 | 7.87%
12 | COc1ccccc1CCNC1CCC(C)CC1 (centres undefined) | 1.25%
13 | Cc1ccc([N+](=O)[O-])cc1S(=O)(=O)Nc1ccccn1 | 12.5%
14 | CCC(=O)NC1=C(Cl)C(=O)C(NC(=O)CC)=C(Cl)C1=O | 15.5% (active)
15 | OCC#CC[N+]1(CC#Cc2ccccc2)CCOCC1 | -6.73%
16 | COc1cccc(NC(=O)C(Sc2nnc(Nc3ccccc3C)s2)c2ccccc2)c1 (centres undefined) | -3.98%
17 | O=C1Cn2c(nc3ccccc32)N1c1cccc(C(F)(F)F)c1 | 0.84%
18 | CC1=NOC(=O)/C1=C\c1ccc(-c2ccc(Cl)c(C(=O)O)c2)o1 | 19.4%
19 | CS(=O)(=O)NNC(=O)c1sccc1OCc1ncc(C(F)(F)F)cc1Cl | -2.98%
20 | OCCN1CCN(c2ncnc3sc(-c4ccccc4)cc23)CC1 | 0.73%
21 | CCOC(=O)CC(=O)CSc1nc(-c2cccnc2)ccc1C#N | 2.76%
22 | COc1ccc2[nH]c3c(N4CCc5ccccc5C4)ncnc3c2c1 | 0.43%

Row | Structure (SMILES) | inhibition
23 | Cc1ccc(NC(=O)NCc2c(C)nn(C)c2C)cc1Cl | 2.69%
24 | COc1cc(C(c2c(O)c3ccccc3oc2=O)c2c(C)n(C)n(-c3ccccc3)c2=O)ccc1O (centres undefined) | 22.1%
25 | CC(=O)Oc1cccc(N2C(=O)c3ccccc3C2=O)c1 | -6.78%
26 | CCOC(=O)Cc1csc(NC(=O)c2cc(C)cc(C)c2)n1 | -2.68%
27 | CC1=C/C(=N\OS(=O)(=O)c2ccccc2)C(C)=CC1=O | 10.7%
28 | COc1ccc(-c2c(-c3ccc(OCC(=O)NN)cc3O)n[nH]c2C(F)(F)F)cc1 | 13.2% (active)
29 | O=C(/C=C/c1ccco1)NC(=S)Nc1cccc(-c2nc3ccccc3s2)c1 | -0.02%
30 | O=C(O)c1cccc(-n2cccc2/C=C2/NC(=O)N(Cc3ccccc3F)C2=O)c1 | 7.3%
31 | COc1ccc(-c2ccc(-c3noc(-c4ccco4)n3)c(OC)n2)cc1 | 1.18%
32 | O=C1N/C(=C/c2cccn2-c2ccc(F)cc2)C(=O)N1Cc1ccccc1 | -0.61%
33 | O=C(CNC(=O)c1ccc2c(c1)OCCO2)N/N=C/c1ccco1 | -1.55%
34 | Cc1sc2nc(CN3CCC(C)CC3)nc(Cl)c2c1C | -6.88%
35 | O=C1NN(c2ccccc2)C(=O)/C1=C\c1ccc(-c2cc([N+](=O)[O-])ccc2O)o1 | 9.4%
36 | O=C1CSC(=S)N1/N=C/c1ccc(Cl)c([N+](=O)[O-])c1 | 4.42%
37 | Cc1ccc(S(=O)(=O)N(C)C/N=C(\N)N[N+](=O)[O-])cc1 | -3.35%
38 | CCCCCOc1ccc(C(=O)N(Cc2ccco2)C2CCS(=O)(=O)C2)cc1 (centres undefined) | 2.23%
39 | COc1ccc(N(CC2CO2)S(=O)(=O)c2ccccc2)cc1 (centres undefined) | 3.63%
40 | Nc1c(C(=O)N2CCOCC2)sc(=S)n1-c1ccccc1 | 13.9% (active)
41 | CCC1NC(=S)N(C2CCCCC2)C1=O (centres undefined) | -5.8%
42 | COc1ccc(Sc2ccc(/C=C3\C(=O)NN(c4ccccc4)C3=O)o2)cc1 | 7.34%
43 | CC(C)CCN(CCC(C)C)C(=O)Cc1c(O)c2ccccc2[nH]c1=O | -2.47%
44 | COC(C[C@@H]1O[C@@H]1C(=O)[C@H](C)OCc1ccccc1)OC | -0.47%

Row | Structure (SMILES) | inhibition
45 | COc1ccc(CNC(=O)c2cnn3c(C(F)F)cc(C)nc23)cc1 | 14.5% (active)
46 | Cc1cc(=O)cc(C)n1-c1ccc(Cl)cc1 | 1.93%
47 | Cc1ccc(N2C(=O)C(Cc3ccc(O)cc3)NC2=S)cc1C (centres undefined) | -4.47%
48 | COc1cc2c(cc1NS(=O)(=O)N1CCCC1)oc1ccccc12 | 1.9%
49 | COc1ccc(/C=C/C(=O)OCC(=O)NC(=O)NC(C)(C)C)cc1 | 1.36%
50 | O=C1NC(=S)S/C1=C/c1ccc(N2CCOCC2)o1 | 11.4%
51 | COc1ccc(C(=O)N2CCCC(c3nc(-c4cccs4)no3)C2)cc1OC (centres undefined) | 13.1% (active)
52 | Cn1c(SCC(=O)N/N=C/C=C\c2ccco2)nc2ccccc21 | -4.83%
53 | Cn1nc(-c2ccccc2)c(CN2CCN(c3ncccn3)CC2)c1Cl | -1.97%
54 | CCCc1cc(NCC2CCCO2)n2c(nc3ccccc32)c1C#N (centres undefined) | 7.14%
55 | COc1ccc(Br)cc1S(=O)(=O)N1CCCC1 | 14.1% (active)
56 | CCCc1ccc(C(=O)NC(=O)c2ccccc2O)cc1 | 2.73%
57 | CCCCn1c(CNC(=O)C23CC4CC(CC(C4)C2)C3)nnc1SC(C)CC (centres undefined) | -3.15%
58 | Cn1c(COc2ccccc2)nnc1SCC(=O)Nc1ccc(S(N)(=O)=O)cc1 | 1.92%
59 | c1ccc(CSc2nnc(-c3cccs3)n2Cc2ccco2)cc1 | -1.39%
60 | COc1cccc(C(=O)CSc2nnc(-c3cccs3)o2)c1 | 4.7%
61 | Cc1ccc(-n2nc3c(c2NC(=O)c2c(-c4ccccc4Cl)noc2C)CSC3)cc1 | 4.33%
62 | COc1ccc(OC)c(-c2c3cc(O)c(=O)cc-3oc3cc(O)c(O)cc23)c1 | 14.7% (active)
63 | O=C(N/N=C/c1ccc(-c2ccc([N+](=O)[O-])cc2)o1)c1cccnc1 | 7.58%
64 | CCCN(Cc1cc2ccccc2[nH]c1=O)C(=O)c1cccc([N+](=O)[O-])c1 | -2.01%
